Results: PubChem BioAssay (NCATS)
Inconclusive results are not listed. Calls of active or inactive are those of the source. Calls follow the shape of the dose curve; as a rule, active = well fitted curve in the direction sought with a large enough effect in the signal ratio (not every such curve was filed as active); inconclusive = small, poorly fitted or top-dose-only effect, or effect the other way, or a change in a side signal; inactive = no such curve, though single readings can be large or run the other way; the % refers to the signal ratio.

What follows are molecules tested against Tyrosine-protein phosphatase non-receptor type substrate 1 (Homo sapiens) + Leukocyte surface antigen CD47 (Homo sapiens) (UniProt P78324+Q08722) (assay: CD47-SIRPalpha protein protein interaction - HTRF assay qHTS validation (AID 1347058)). Settings: TR-FRET HTRF CD47-His / biotin-SIRPalpha binding, ratio 665/615; series mostly up to 38.3 µM.
Sequence of Tyrosine-protein phosphatase non-receptor type substrate 1 (Homo sapiens) + Leukocyte surface antigen CD47 (Homo sapiens) (P78324 whole entry, looked up, the tested form may be a part): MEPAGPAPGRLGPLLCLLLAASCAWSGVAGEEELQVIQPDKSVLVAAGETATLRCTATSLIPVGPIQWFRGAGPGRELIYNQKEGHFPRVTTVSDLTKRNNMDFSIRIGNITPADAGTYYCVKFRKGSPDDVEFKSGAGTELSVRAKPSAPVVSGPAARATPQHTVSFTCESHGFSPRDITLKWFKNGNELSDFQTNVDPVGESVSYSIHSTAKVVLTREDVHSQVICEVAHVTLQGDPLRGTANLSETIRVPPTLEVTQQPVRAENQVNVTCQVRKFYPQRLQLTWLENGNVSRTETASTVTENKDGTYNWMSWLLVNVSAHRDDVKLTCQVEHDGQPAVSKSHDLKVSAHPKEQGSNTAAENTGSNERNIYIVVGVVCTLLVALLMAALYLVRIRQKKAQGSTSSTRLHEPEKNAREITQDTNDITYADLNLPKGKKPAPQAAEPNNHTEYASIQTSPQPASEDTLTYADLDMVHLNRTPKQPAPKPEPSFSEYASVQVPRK
Sequence of Tyrosine-protein phosphatase non-receptor type substrate 1 (Homo sapiens) + Leukocyte surface antigen CD47 (Homo sapiens) (Q08722 whole entry, looked up, the tested form may be a part): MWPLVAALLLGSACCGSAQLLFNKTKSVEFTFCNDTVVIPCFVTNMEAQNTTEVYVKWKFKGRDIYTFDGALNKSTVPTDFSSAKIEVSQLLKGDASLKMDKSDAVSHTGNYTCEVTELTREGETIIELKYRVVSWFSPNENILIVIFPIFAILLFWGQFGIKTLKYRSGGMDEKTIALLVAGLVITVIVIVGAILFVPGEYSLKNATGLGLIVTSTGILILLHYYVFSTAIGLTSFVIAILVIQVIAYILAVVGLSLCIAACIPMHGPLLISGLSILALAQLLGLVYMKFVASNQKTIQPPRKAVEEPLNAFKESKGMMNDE
Text: SIRPalpha is a myeloid cell expressed immunomodulatory receptor that binds the tumor expressed immune checkpoint CD47. Therapeutic disruption of this interaction leads to immune-mediated tumor rejection. This assay was used to quantitate CD47-SIRPalpha binding biochemically and evaluate chemical libraries for novel CD47-SIRPalpha inhibitors. To recapitulate the biological interaction of CD47 and SIRPalpha, we designed expression constructs to produce their recombinant, soluble, extracellular interaction domains. CD47 was produced with an N-terminal 6His tag. SIRPalpha was produced with an N-terminal Avi-Tag for site-specific biotin incorporation. The CD47-SIRPalpha interaction was measured by TR-FRET using affinity tag linked reagents (anti-6His-Eu donor and streptavidin-XL665 acceptor). SIRPalpha without biotin incorporation was used as a positive control inhibitor.
SEQUENCE No. (e.g., 1, 2, 3, etc.); […] (e.g., Cells, Incubation, Reagent, etc.); VALUE and DESCRIPTION.
1a. Reagent. 3 uL CD47-His (12.5 nM) and Anti-His Eu Donor reagent (0.7 nM) added to respective wells in Assay buffer; white/solid bottom high base, med bind 1536-well plates (Greiner 789075)
1b. Reagent. 2 uL Assay buffer negative control for background fluorescence
2. Reagent. 23 nL library compounds (7-pt, 1:4 intraplate titration series) or DMSO control transferred by Pin Tool
3. Centrifuge. Centrifuge plate for 30 s at 1000 RPM
4. Incubation.#Incubate reagents at room temperature for 30 min, protected from light
5. Reagent. 2 uL SIRPalpha-biotin (100 nM) in Assay buffer
6. Incubation.#Incubate reagents at room temperature for 30 min, protected from light
7. Reagent. 1 uL SAV-XL665 (85 nM) acceptor reagent added to respective wells
8. Centrifuge. Centrifuge plate for 30 s at 1000 RPM
9. Incubation. Incubate reagents at room temperature for 30 min, protected from light
10. Detector. Measure Top TR-FRET on EnVision (Eu/APC filter set); calculate ratio Ch1/Ch2
1. Assay buffer composition.#Phosphate buffered saline (PBS; 10 mM Phosphate, 137 mM NaCl, and 2.7 mM KCl; pH 7.4), 0.05% IGEPAL CA-630
2. 23nL of […] library compounds (7 plates) or DMSO vehicle control transferred to 9 Greiner white/solid bottom high base, TC plates in 7 interplate 1:5 titrations (see Yasgar, A. et al. 2008) with Pintool. Two of the 9 plates are DMSO-only in compound field at beginning and end of compound library-treated plates.
10. Detector settings#Mirror = LANCE/DELFIA Dual Enh; Ex. Filter = UV2[TRF] 320; Em. Filter = APC 665; 2nd Em. Filter = Europium 615; Measurement h = 6.5; Ex. light (%) = 100; Delay = […]; Window t = 100 us; No. Seq. windows = 1; Time between flashes = 2000us; No. of flashes = 100; No. of flashes for 2nd detector = 100; Calculation: "Ratio Ch1/Ch2"

SMILES	outcome
c1ccc2sc(C3(N4CCCCC4)CCCCC3)cc2c1	inactive
CN1C2CCC1CC(OC(=O)c1cc(Cl)cc(Cl)c1)C2 (stereo not given)	inactive
CC[C@@H](C(N)=O)N1CCCC1=O	inactive
NC(CCP(=O)(O)O)C(=O)O (stereo not given)	inactive
O=C(O)[C@@H]1CCN1	inactive
CCCN1CCC[C@H](c2cccc(O)c2)C1	inactive
CCCN1CCO[C@@H]2c3cc(O)ccc3OC[C@H]21	inactive
COc1cc(C(O)CN)ccc1O (stereo not given)	inactive
NCCc1c[nH]c2ccccc12	inactive
Clc1cnc(Oc2ccc(Oc3ncc(Cl)cc3Cl)cc2)c(Cl)c1	inactive
O=C(O)CC[N+](=O)[O-]	inactive
CC(=O)[C@H]1CCC2C3CC[C@H]4C[C@H](O)CC[C@]4(C)C3CC[C@@]21C (stereo not given in full)	inactive
O=C(N[C@H]1CN2CCC1CC2)c1ccc(Cl)cc1	inactive
CCCN(CCC)C1CCc2ccc(O)cc2C1 (stereo not given)	inactive
CN[C@@H]1C[C@@H](c2ccc(Cl)c(Cl)c2)c2ccccc21	inactive
NC(N)=NOCCC(N)C(=O)O (stereo not given)	inactive
C[C@@H]1O[C@H](C[N+](C)(C)C)C[C@H]1O	inactive
O=C1CCCN1CC#CCN1CCCC1	inactive
NC(=NCCC[C@H](N)C(=O)O)N[N+](=O)[O-]	inactive
CCCCc1ccc(C(=O)O)nc1	inactive

SMILES	outcome
NCc1cc(=O)[nH]o1	inactive
C=CCN1CC[C@]23CCCCC2[C@H]1Cc1ccc(O)cc13 (stereo not given in full)	inactive
Cn1cnc(CCN)c1	inactive
CC(C)Oc1cccnc1N(C)C1CCN(Cc2ccccc2)CC1	inactive
CC1=NN=C(c2ccc(N)cc2)c2cc3c(cc2C1)OCO3	inactive
CC(=O)NCCc1c[nH]c2ccccc12	inactive
NCCc1c[nH]c2ccc(O)cc12	inactive
C[C@]12N[C@H](Cc3ccccc31)c1ccccc12	inactive
S=C(NC1CCCCC1)N1CCC(c2cnc[nH]2)CC1	inactive
CCCN(CCC)[C@@H]1CCc2ccc(O)cc2C1	inactive
C/C=C(/C)C(=O)O[C@H]1C(C)=C2[C@H]([C@@H]1OC(=O)CCCCCCC)[C@@](C)(OC(C)=O)C[C@H](OC(=O)CCC)[C@@]1(O)[C@H]2OC(=O)[C@@]1(C)O	inactive
C[N+](C)(C)CC(=O)O	inactive
C#CCOC(=O)C1=CCCN(C)C1	inactive
C[C@@H](N)Cc1cnc[nH]1	inactive
NC(=O)CN1CC(O)CC1=O (stereo not given)	inactive
CNCCc1ccc(O)c(O)c1	inactive
Cc1nccc2c1[nH]c1ccccc12	inactive
C[N+]1(C)C2CCC1CC(OC(=O)C(CO)c1ccccc1)C2 (stereo not given)	inactive
CNCCc1c[nH]c2ccc(O)cc12	inactive
O=C(Cc1ccc(Cl)c(Cl)c1)N1CCCCC1CN1CCCC1 (stereo not given)	inactive
